Compound activity: PubChem, several laboratories
CYP2C19 act: activators of human cytochrome P450 2C19; P33261; recombinant CYP2C19, luciferin-H EGE luminescence; active compounds read high; 0 = fully inhibited enzyme, 1 = untreated enzyme; 96,000 tested, under 10 active; activation factor at 5 µM;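 active = activation factor of at least 2 at 5 µM in the primary screen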
Target sequence (P33261 whole entry, looked up): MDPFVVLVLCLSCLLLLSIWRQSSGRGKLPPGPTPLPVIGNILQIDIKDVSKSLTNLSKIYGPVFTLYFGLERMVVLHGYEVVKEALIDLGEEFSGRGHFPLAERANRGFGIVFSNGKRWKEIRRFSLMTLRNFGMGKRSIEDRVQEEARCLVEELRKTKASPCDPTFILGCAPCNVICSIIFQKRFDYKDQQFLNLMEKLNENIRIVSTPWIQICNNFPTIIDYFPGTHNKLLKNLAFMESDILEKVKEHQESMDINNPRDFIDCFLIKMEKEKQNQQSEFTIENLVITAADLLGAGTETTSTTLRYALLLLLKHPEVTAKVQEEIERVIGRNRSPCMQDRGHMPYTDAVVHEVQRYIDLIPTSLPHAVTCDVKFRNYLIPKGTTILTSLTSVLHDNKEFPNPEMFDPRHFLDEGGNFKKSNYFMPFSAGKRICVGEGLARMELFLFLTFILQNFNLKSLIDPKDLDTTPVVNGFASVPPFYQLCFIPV
CYP2C19 inhib: human CYP2C19 inhibition; 21% of 96,000 active; CYP2C19 Supersomes, luciferin-H EGE luminescence, 30 min; P33261; inhibition, % at 5 µM;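 active = CYP2C19 inhibition above a set limit at 5 µM in the primary screen, cut at about 50% in these data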
CYP2C9 inh: inhibitors of human CYP2C9. P11712. 20% of 96,000 active. inhibition, % at 5 µM. CYP2C9 Supersomes, luciferin-H conversion, luminescence;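 active = blocking of liver enzyme CYP2C9 beyond about 50% at 5 µM, limit read from the data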
Cav3 T inh: human Cav3.2 channel inhibition, primary screen; O95180; Cav3.2-expressing cells, Fluo-4 calcium fluorescence FDSS; active compounds read low; B-score at 10 µM; 4% of 100,000 active;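 active = single-dose well whose peak fluorescence ratio is a statistical outlier from its plate by either plate-standardised score or position-corrected B-score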
CYP2C9 activ: increases human cytochrome P450 2C9 activity | P11712 | recombinant CYP2C9, luciferin-H conversion, luminescence; active compounds read high; factor 1 = untreated enzyme, 0 = blocked | activation factor at 5 µM | 1.4% of 96,000 active;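 active = activation factor of 2 or more for CYP2C9 at a 5 µM dose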
Large screens that a line does not name were inactive. This is a sample that favours compounds with a hit; in the whole collection about 27% have one here.

O=C(NCCCN1CCOCC1)c1ccc(CS(=O)(=O)Cc2ccc(Cl)cc2)o1	none
COc1ccc(CCNC(=O)CCSc2nc(-c3ccco3)cc(C(F)(F)F)n2)cc1OC	CYP2C19 inhib 88, CYP2C9 inh 91
Cc1cc(C(=O)OCC(=O)N2CCOCC2)c2ccccc2n1	CYP2C9 activ 2
O=C(Nc1ccc(C(F)(F)F)cc1Cl)c1ccc(Cn2cc(Br)cn2)o1	none
Cc1cc(NCCCN2CCOCC2)n2ncc(-c3ccccc3)c2n1	CYP2C9 inh 87.7
CSc1nc2c(c(=O)[nH]1)C(c1ccncc1)C(C(=O)OC(C)C)=C(C)N2 (stereo not given)	CYP2C19 inhib 89
Clc1ccc(CSc2snnc2-c2ccccc2)c(Cl)c1	none
Cc1cccc(-n2c(C)nc3sccc3c2=O)c1	none
O=C(NCC(=O)N(Cc1ccco1)C(C(=O)NC1CCCC1)c1ccncc1)c1cccs1 (stereo not given)	none (no result: CYP2C19 act, CYP2C19 inhib, CYP2C9 inh, CYP2C9 activ)
COc1ccc(-c2nc(C#N)c(N3CCOCC3)o2)cc1OC	none
Cc1cc(N2CCC(C(=O)Nc3ccc(F)cc3)CC2)nc(-c2ccccc2)n1	CYP2C19 inhib 82, CYP2C9 inh 62, Cav3 T inh -6.9
Cc1cc(-c2cccnc2)c(C#N)c(SCc2cccc(F)c2)n1	CYP2C19 inhib 69
Cc1ccc(C)c(NC(=S)N(CCc2nc3cc(C)c(C)cc3[nH]2)Cc2cccnc2)c1	CYP2C9 inh 74
CCCSc1nnc(NC(=O)c2sc3nc(-c4cccs4)ccc3c2N)s1	CYP2C9 inh 53, Cav3 T inh -9.9
COc1cc(CCCN2C(=S)NC[C@@H]2c2ccccc2)cc(OC)c1OC	none (no result: CYP2C19 act, CYP2C19 inhib, CYP2C9 inh, CYP2C9 activ)
CCc1nnc(NC(=O)c2ccc(-c3cccc(C(F)(F)F)c3)o2)s1	none
Cc1ccc(OCC(O)Cn2c3ccccc3c3ccccc32)cc1 (stereo not given)	CYP2C19 inhib 63, CYP2C9 inh 60 (no result: Cav3 T inh)
Cc1ccc(S(=O)(=O)CCC(=O)OCC(=O)Nc2ncc(Cl)cc2Cl)cc1	none
N#Cc1nc(Cc2ccccc2)oc1N1CCN(c2ccccc2)CC1	Cav3 T inh -4.8
CC1(C)C2CCC13CS(=O)(=O)N[C@@H]3C2 (stereo not given in full)	none
C=CCn1c(SCC(=O)Nc2nnc(CC)s2)nnc1-c1ccco1	none
O=C(NC1CCCCC1)C1CCCN(S(=O)(=O)c2cnc[nH]2)C1 (stereo not given)	CYP2C19 inhib 60.1
CC(C(=O)NCc1ccccc1)N1C(=O)CN(C)C(=O)c2ccccc21 (stereo not given)	none
Cc1ccc(Cn2c(-c3nonc3N)nc3ccccc32)cc1	none
Cc1nc2ccccc2c(=O)n1N	CYP2C19 inhib 77, CYP2C9 inh 97
COc1cccc2cc(C(=O)N3CCN(C/C=C/c4ccccc4)CC3)c(=O)oc12	CYP2C9 activ 2.9
CC(C)CC(NC(=O)C1CCCCC1)C(=O)N1CCN(c2ccccn2)CC1 (stereo not given)	none
CC(C)[C@H](NC(=O)Nc1ccccc1F)C(=O)O	none
COC(=O)c1cccc(NC(=O)CCCOc2ccccc2)c1	CYP2C19 inhib 80.2, CYP2C9 inh 59.2
CCOC(=O)C1CCCN(C(=S)Nc2ccc(C)cc2C)C1 (stereo not given)	CYP2C19 inhib 84
CCOC(=O)CSc1nc2ccccc2n1CC(=O)NC(C)(C)C	none
CS(=O)(=O)N(CC(=O)NCC1CCCO1)c1ccc(F)c(Cl)c1 (stereo not given)	CYP2C19 inhib 60.0
Cc1cccc(Cn2c(C(C)(C)C)cc3cccnc32)c1	none
N#CCCn1c(SCC(=O)NCc2ccco2)nc2ccccc21	none
Cc1ccc(N(CC(=O)Nc2ccccc2C(=O)NCc2ccco2)S(=O)(=O)c2ccccc2)cc1C	CYP2C19 inhib 92, CYP2C9 inh 98, Cav3 T inh -6
CCOc1ccc(N2C(=O)CC(Sc3ncccn3)C2=O)cc1 (stereo not given)	none
